The record followed here is the supplement of paper PMC11417369.

± gives the standard deviation of the averaged measurements. In all, about 25,000 sequences were measured (“ln(normalized median fluorescence intensity)”: median about 8.6, highest 2% from about 10 on). For the sample, the highest values were picked, then their nearest neighbours and some sequences at random.

The test system of the experiment is PfAP2-EXP AP2 domain (GST-tagged). Briefly: gcPBM binding intensity (ln(normalized median fluorescence intensity)); higher = stronger DNA binding. The essentials: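 Binding of GST-tagged P. falciparum DNA-binding domains, expressed in E. coli and used at about 25 μg on average, was carried out for 1 h in 1× PBS containing 1% milk, 0.2 mg/ml BSA, 0.5% salmon testes DNA and 0.03% Triton X-100. The target was an Agilent 4 × 180k array of primer-extended double-stranded 36-bp intergenic genomic probes plus negative controls, read with Alexa488 anti-GST antibody at 488 nm. Binding intensity is the highest Masliner-normalised natural-log median intensity across replicate spots of either probe orientation.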
Take “ATGAAGAAGTGTAAATGTACATTTTATGTAGAACAA [XGTACX_site6925]”: the “gcPBM binding intensity (ln)” value turned out to be 8.93 ± 0.48.
Next, “ATATATATATATATATGTACATATTTTTTATTTTAT [XGTACX_site5761]”: 10.1 ± 0.5; “ATATATATATATATATGTACATATGTTAATCTGCAT [XGTACX_site1068]”: 10.2 ± 0.31.
As to “CATACACATATATATTGTACACATATATGTATGTAT [XGTACX_site4030]”, the “gcPBM binding intensity (ln)” value came out at 8.45 ± 0.28.
Next, “ATCATGTTATATACATGTACATATATATATATATAA [XGTACX_site609]”: 8.51 ± 0.4; “TATATAGAAAACAAGGCATGCAAATAACAAATTGTG [TGCATGCA_site473]”: 9.85 ± 0.36.
For “TTTTGATATAAAAAAAGTACATTAATAATATTAATT [XGTACX_site4248]”, the “gcPBM binding intensity (ln)” value stood at 8.29 ± 0.37.
As for “AAATAAATAATTTAATGTACATATATAATATATATA [XGTACX_site1831]”, the figure is 8.5 ± 0.11; as for “ATGCATATAATTATATGTACATATAAGAAATATATA [XGTACX_site517]”, 8.71 ± 0.37; as for “CATATTTTGAACTTCACACATATATATATATATATA [CACACA_site4228]”, 10.2 ± 0.3.
Turning to “TATATATATATATACACACACACACCCATATATATA [CACACA_site2538]”, the “gcPBM binding intensity (ln)” value was determined as 10.2 ± 0.24.
As for “TATATATATAAATACACACACACATATATATATATA [CACACA_site4585]”, the figure is 10 ± 0.16; as for “ATATATATATATATAACACACGCAAAAAAATTAAAT [CACACA_site8395]”, 10.2 ± 0.26; as for “CAAGAAAAGAAACACACACACATATATATATATATA [CACACA_site3881]”, 10.1 ± 0.26.
“TTTGTAATAACATATGCATGTTCAAAAAATAAAATA [TGCATGCA_site817]”: the “gcPBM binding intensity (ln)” value came to 8.4 ± 0.36.
As for “TTTCTAGTTACAAGAGTGCATAATATATAAAAATAA [GTGCAC_site9874]”, the figure is 8.85; as for “TTATATATTTATAAATGTACATATAATTTTTTTATA [XGTACX_site4696]”, 8.3 ± 0.32.
Turning to “TAATAATAGTAAATATGTACATATATATATATATAG [XGTACX_site4602]”, the “gcPBM binding intensity (ln)” value came out at 8.73 ± 0.3.
Next, “TATAAATGATTAATTTGTACATATTTTACTTAATTG [XGTACX_site5271]”: 8.18 ± 0.37; ATTATTTATATTATGGTGCATAATTTTGGGTTTCTT: 8.86 ± 0.26.
Consider “AACATAACAAAAAAAAAAAAAAATATATATATATAT [TGCATGCA_negctrl_site370]”, for which the “gcPBM binding intensity (ln)” value is 10.2 ± 0.41.
As for “ATATATATATATATATGTACATAGAGAAGTATCTTT [XGTACX_site4737]”, the figure is 10.4 ± 0.17.
Take “ATGTAAGTTGTGCATTCACACACATATATATATATA [CACACA_site9086]”: the “gcPBM binding intensity (ln)” value turned out to be 10.2 ± 0.2.
Next, “CAAGTAGATATTATACGTACATATATATATATATAT [XGTACX_site8349]”: 10.2 ± 0.32; “TATATATATATATATACACACATACAGATATATATT [CACACA_site4629]”: 10.2 ± 0.36.
Next, “ATGTAAATACATATATGTACACAAATATATATATAT [XGTACX_site3537]”: 9.8 ± 0.35; “TTTTATACATAAATGTGTACGTATATATAATGAATT [XGTACX_site2762]”: 8.59 ± 0.32.
Next, “ATTGTGTTAATAAAATGTACATTTTCTCTACTTTAA [XGTACX_site1199]”: 8.8 ± 0.35; “CTAAAGTAAATTTAAGCACACACAACGAATTTTTAT [CACACA_site8599]”: 8.65 ± 0.45.
Take “ATATTTTGTTATGAAACACACACATATATATATATA [CACACA_site9216]”: the “gcPBM binding intensity (ln)” value was determined as 10.1 ± 0.16.
As for “TATACTCATAAATACACACACATATATATATATATA [CACACA_site5822]”, the figure is 10.2 ± 0.28.
In the case of “GTATGTTTGTTATGCACACAAATGCATCTTATTTCC [CACACA_site2690]”, the “gcPBM binding intensity (ln)” value came out at 8.96 ± 0.28.
Next, “GTATATATTTTGTATTCATTTGTCACATATAATAGA [CACACA_negctrl_site506]”: 8.69 ± 0.5.
As to “GCACATCTATATGAAACACACATGGAAACATCTCTT [CACACA_site7793]”, the “gcPBM binding intensity (ln)” value turned out to be 8.47 ± 0.35.
As for “TATATATTTTTTTCAAGTACACATTACAGTTACATA [XGTACX_site2713]”, the “gcPBM binding intensity (ln)” value came out at 8.62 ± 0.38.
Turning to “TTATATCTTATAAAATGTACATAAAATATATAATAT [XGTACX_site7647]”, the “gcPBM binding intensity (ln)” value came to 8.52 ± 0.26.
In the case of “CAAGAAACAGTGATACGTACACATATATATATATAT [XGTACX_site3229]”, the “gcPBM binding intensity (ln)” value was 10.2 ± 0.32.
For the sequence “ATATACACATTAATAACACACAATATGATAACAAAT [CACACA_site7670]”, the “gcPBM binding intensity (ln)” value is 8.79 ± 0.33.
As for “ATGGACAAGTTAAACGCACACAAATATATACAGACA [CACACA_site1652]”, the figure is 9.15 ± 0.73; as for “TCTTTCTATTTATAATGTACTCAAAATTATTCTATA [XGTACX_site4867]”, 8.6 ± 0.36.
With “TATATATTATATATATGTACTTATTTATTAATTTAT [XGTACX_site5253]”, the “gcPBM binding intensity (ln)” value amounted to 8.29 ± 0.25.
As for “CCAACTAAAAAGGAATGTACATAGTTATGGTTGGAA [XGTACX_site8762]”, the figure is 9.04 ± 0.47; as for “ATATATATATATATATATATATATATATATAAGTGG [XGTACX_negctrl_site90]”, 9.94 ± 0.35; as for “TAAAATATAATAAAATGTACACGCATGCAATAGAAT [XGTACX_site7434]”, 9.99 ± 0.47.
